Assay results as given in the supplement of paper PMC10503962.

These compounds were tested on Trichuris muris adult worms (assay: mean motility score (Paragon pixel variance) of adult worms (arbitrary units); higher = more motile worms, i.e. less anthelmintic effect; extreme values may be limits of the assay). Details: 100 µM; 24 h.
Experimental: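 Primary ex vivo screen of 409 approved drugs against adult Trichuris muris worms: one worm per well in RPMI-1640 with penicillin/streptomycin, 100 µM drug in 1% DMSO, 37 °C, 5% CO2 for 24 h. Motility was recorded with INVAPP (200-frame movies) and scored with the Paragon pixel-variance algorithm. Values are means of triplicate wells run on three occasions; levamisole was the positive control and DMSO the negative control.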

Compound | mean motility score
CN(C(=O)CN(CCO)CC(=O)N(C)C(C)(C)Cc1ccccc1)C(C)(C)Cc1ccccc1 [oxethazaine] | 184
Cc1ccnc2c1NC(=O)c1cccnc1N2C1CC1 [nevirapine] | 2540
CNCC[C@H](Oc1cccc2ccccc12)c1cccs1.Cl [duloxetine hydrochloride] | 2.67
CC[C@H]1OC(=O)[C@H](C)[C@@H](O[C@H]2C[C@@](C)(OC)[C@@H](O)[C@H](C)O2)[C@H](C)[C@@H](O[C@@H]2O[C@H](C)C[C@H](N(C)C)[C@H]2O)[C@](C)(OC)C[C@@H](C)C(=O)[C@H](C)[C@@H](O)[C@]1(C)O [clarithromycin] | 2330
CN(C)CCOC(=O)C(c1ccccc1)C1(O)CCCC1 (stereo not given) [cyclopentolate] | 2640
CO/N=C(\C(=O)N[C@@H]1C(=O)N2C(C(=O)[O-])=C(COC(N)=O)CS[C@H]12)c1ccco1.[Na+] [cefuroxime sodium] | 2610
C#C[C@]1(O)CC[C@H]2[C@@H]3CCC4=CC(=O)CC[C@@H]4[C@H]3CC[C@@]21CC [levonorgestrel] | 3390
Cc1[nH]c2ccccc2c1CCNCc1ccc(/C=C/C(=O)NO)cc1 [panobinostat] | 2620
COc1ccc2cc([C@@H](C)C(=O)O)ccc2c1 [(R)-naproxen] | 1390
OCC(O)CO [glycerin] | 3460
COc1ccc2cccc(CCNC(C)=O)c2c1 [agomelatine] | 3270
COC(=O)c1ccccc1O [methyl salicylate] | 3260
C[C@@H](Oc1cc(-c2cnn(C3CCNCC3)c2)cnc1N)c1c(Cl)ccc(F)c1Cl [crizotinib] | 284
CCCCc1oc2ccccc2c1C(=O)c1cc(I)c(OCCN(CC)CC)c(I)c1 [amiodarone] | 2080
O=C1c2c(O)ccc(O)c2C(=O)c2c(NCCNCCO)ccc(NCCNCCO)c21 [mitoxantrone] | 1350
CCN(CC)CCOc1ccc2nc(N(C)C)sc2c1.Cl.Cl [diamthazole dihydrochloride] | 4190
Cc1c(N(C)C)c(=O)n(-c2ccccc2)n1C [aminopyrine] | 2250
COC(=O)[C@H]1[C@H]2C[C@@H]3c4[nH]c5cc(OC)ccc5c4CCN3C[C@H]2C[C@@H](OC(=O)c2cc(OC)c(OC)c(OC)c2)[C@@H]1OC [reserpine] | 2180
Cc1cc(C2CCCCC2)n(O)c(=O)c1 [ciclopirox] | 3190
C=C(c1ccc(C(=O)O)cc1)c1cc2c(cc1C)C(C)(C)CCC2(C)C [bexarotene] | 750

Compound | mean motility score
CN(C)c1nc(N(C)C)nc(N(C)C)n1 [altretamine] | 3430
CCOc1cc2ncc(C#N)c(Nc3ccc(OCc4ccccn4)c(Cl)c3)c2cc1NC(=O)/C=C/CN(C)C [neratinib] | 1890
CCN(CC)CCNC(=O)c1c(C)[nH]c(/C=C2\C(=O)Nc3ccc(F)cc32)c1C [sunitinib] | 531
CC(CCc1ccc(O)cc1)NCCc1ccc(O)c(O)c1 (stereo not given) [dobutamine] | 2870
COC(=O)C1=C(C)NC(C)=C(C(=O)OCCN(C)Cc2ccccc2)C1c1cccc([N+](=O)[O-])c1 (stereo not given) [nicardipine] | 0
Cc1nnc(SCC2=C(C(=O)[O-])N3C(=O)[C@@H](NC(=O)Cn4cnnn4)[C@H]3SC2)s1.[Na+] [cefazolin sodium] | 1680
O=C1C(O)=C([C@H]2CC[C@H](c3ccc(Cl)cc3)CC2)C(=O)c2ccccc21 [atovaquone] | 1650
CCN[C@H]1C[C@H](C)S(=O)(=O)c2sc(S(N)(=O)=O)cc21 [dorzolamide] | 2540
Nc1ncnc2c1ncn2[C@@H]1O[C@H](CO)[C@@H](O)[C@H]1O [adenosine] | 3520
CNC[C@H](O)c1ccc(O)c(O)c1 [epinephrine] | 3270
COC1=C(OC)C(=O)C(C/C=C(\C)CC/C=C(\C)CC/C=C(\C)CC/C=C(\C)CC/C=C(\C)CC/C=C(\C)CC/C=C(\C)CC/C=C(\C)CC/C=C(\C)CCC=C(C)C)=C(C)C1=O [ubidecarenone] | 2770
CCOC(=O)[C@H](CCc1ccccc1)N[C@@H](C)C(=O)N1Cc2ccccc2C[C@H]1C(=O)O.Cl [quinapril hydrochloride] | 4700
CC(=O)Oc1cc(C(C)C)c(OCCN(C)C)cc1C.Cl [moxisylyte hydrochloride] | 1780
O=C(O)Cc1ccc(-c2ccccc2)cc1 [felbinac] | 3440
CCOC(=O)[C@H](CCc1ccccc1)N[C@@H](C)C(=O)N1[C@H](C(=O)O)C[C@@H]2CCC[C@@H]21 [ramipril] | 3060
CC1=C(C(=O)O)N2C(=O)[C@@H](NC(=O)[C@H](N)c3ccccc3)[C@H]2SC1 [cephalexin] | 4830
CN1CCN(CC/C=C2/c3ccccc3Sc3ccc(S(=O)(=O)N(C)C)cc32)CC1 [thiothixene] | 1030
CNC(=O)c1ccccc1Sc1ccc2c(/C=C/c3ccccn3)n[nH]c2c1 [axitinib] | 2490
N=C(NCCCCCCNC(=N)NC(=N)Nc1ccc(Cl)cc1)NC(=N)Nc1ccc(Cl)cc1 [chlorhexidine] | 320
O=P(O)(O)C(O)(Cn1ccnc1)P(=O)(O)O [zoledronic acid] | 1210
